# According to ChEMBL document CHEMBL1961873, “Compounds: GSK PKIS; Assays: Nanosyn kinase panel” (2012):
# How the values were obtained:
# [1] = biological target: T1, Inhibitor of nuclear factor kappa-B kinase subunit epsilon (Homo sapiens) (UniProt Q14164); conditions: at 1 µM;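 also: reported values are averaged percent inhibition figures against human IKKε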
# T1 sequence (whole entry): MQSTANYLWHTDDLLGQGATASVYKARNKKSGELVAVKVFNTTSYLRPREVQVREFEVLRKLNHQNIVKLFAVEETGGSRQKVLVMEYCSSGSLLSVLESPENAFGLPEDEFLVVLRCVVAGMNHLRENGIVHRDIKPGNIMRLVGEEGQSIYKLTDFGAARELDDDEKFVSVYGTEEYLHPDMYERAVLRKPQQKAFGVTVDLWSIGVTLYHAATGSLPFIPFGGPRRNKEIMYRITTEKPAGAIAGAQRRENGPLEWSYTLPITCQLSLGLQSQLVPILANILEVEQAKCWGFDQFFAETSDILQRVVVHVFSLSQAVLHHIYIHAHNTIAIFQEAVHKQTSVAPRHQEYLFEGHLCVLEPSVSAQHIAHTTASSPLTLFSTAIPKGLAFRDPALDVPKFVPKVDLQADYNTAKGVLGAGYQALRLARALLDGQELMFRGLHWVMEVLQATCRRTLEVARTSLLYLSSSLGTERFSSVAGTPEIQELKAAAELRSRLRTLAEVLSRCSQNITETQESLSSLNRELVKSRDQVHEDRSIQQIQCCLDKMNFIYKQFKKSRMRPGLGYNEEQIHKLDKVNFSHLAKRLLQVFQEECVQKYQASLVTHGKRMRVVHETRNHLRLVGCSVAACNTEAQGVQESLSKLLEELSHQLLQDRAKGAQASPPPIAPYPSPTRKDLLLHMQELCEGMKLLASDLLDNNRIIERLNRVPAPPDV
# [2] = biological target: T2, Serine/threonine-protein kinase Nek1 (Homo sapiens) (UniProt Q96PY6); conditions: at 0.1 µM
# T2 sequence (whole entry): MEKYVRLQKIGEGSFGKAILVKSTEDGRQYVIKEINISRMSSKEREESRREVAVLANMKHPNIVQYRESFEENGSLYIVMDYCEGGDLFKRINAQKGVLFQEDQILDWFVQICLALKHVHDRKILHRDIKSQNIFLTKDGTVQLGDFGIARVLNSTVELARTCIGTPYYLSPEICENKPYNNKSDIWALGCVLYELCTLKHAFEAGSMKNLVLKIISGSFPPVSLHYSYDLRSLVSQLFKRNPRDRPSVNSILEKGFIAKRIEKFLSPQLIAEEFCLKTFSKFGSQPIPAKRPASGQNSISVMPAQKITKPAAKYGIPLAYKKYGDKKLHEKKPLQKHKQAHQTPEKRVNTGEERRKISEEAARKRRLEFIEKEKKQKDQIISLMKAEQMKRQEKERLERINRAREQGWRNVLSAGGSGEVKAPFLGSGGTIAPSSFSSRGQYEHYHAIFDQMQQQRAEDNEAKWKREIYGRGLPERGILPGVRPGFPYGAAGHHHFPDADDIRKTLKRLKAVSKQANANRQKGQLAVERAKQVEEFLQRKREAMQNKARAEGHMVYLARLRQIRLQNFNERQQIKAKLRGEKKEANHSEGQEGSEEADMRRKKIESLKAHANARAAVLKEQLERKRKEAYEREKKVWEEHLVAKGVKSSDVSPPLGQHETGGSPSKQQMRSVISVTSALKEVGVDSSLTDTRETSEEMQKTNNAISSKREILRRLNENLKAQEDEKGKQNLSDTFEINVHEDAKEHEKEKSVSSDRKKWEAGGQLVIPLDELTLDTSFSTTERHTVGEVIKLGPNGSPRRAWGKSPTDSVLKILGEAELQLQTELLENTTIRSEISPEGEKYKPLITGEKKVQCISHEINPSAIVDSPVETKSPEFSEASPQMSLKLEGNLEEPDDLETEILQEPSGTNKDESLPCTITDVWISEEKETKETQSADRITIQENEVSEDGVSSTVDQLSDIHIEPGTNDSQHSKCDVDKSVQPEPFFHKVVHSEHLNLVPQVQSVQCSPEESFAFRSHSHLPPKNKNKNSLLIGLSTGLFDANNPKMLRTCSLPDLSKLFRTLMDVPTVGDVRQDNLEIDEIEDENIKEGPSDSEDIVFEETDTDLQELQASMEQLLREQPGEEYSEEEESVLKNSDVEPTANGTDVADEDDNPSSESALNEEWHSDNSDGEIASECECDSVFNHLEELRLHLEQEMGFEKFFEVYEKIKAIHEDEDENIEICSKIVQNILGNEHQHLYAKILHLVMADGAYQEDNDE
# [3] = biological target: T2, Serine/threonine-protein kinase Nek1 (Homo sapiens); conditions: at 1 µM
# [4] = biological target: T3, Serine/threonine-protein kinase Nek2 (Homo sapiens) (UniProt P51955); conditions: at 0.1 µM
# T3 sequence (whole entry): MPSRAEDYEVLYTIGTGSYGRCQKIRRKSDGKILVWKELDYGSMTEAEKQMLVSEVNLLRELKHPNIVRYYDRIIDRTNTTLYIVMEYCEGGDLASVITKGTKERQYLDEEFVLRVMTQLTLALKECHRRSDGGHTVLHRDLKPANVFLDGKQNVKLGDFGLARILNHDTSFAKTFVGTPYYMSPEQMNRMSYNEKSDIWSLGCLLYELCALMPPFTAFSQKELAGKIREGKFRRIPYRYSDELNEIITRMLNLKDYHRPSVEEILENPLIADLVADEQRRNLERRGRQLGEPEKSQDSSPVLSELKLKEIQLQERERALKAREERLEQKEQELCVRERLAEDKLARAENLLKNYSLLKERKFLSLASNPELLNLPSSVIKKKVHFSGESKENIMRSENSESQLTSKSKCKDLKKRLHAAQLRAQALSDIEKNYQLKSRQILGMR
# [5] = biological target: T3, Serine/threonine-protein kinase Nek2 (Homo sapiens); conditions: at 1 µM
# [6] = biological target: Serine/threonine-protein kinase Nek6 (Homo sapiens) (UniProt Q9HC98); conditions: at 0.1 µM
# [7] = biological target: Serine/threonine-protein kinase Nek6 (Homo sapiens) (UniProt Q9HC98); conditions: at 1 µM
# [8] = biological target: Serine/threonine-protein kinase Nek7 (Homo sapiens) (UniProt Q8TDX7); conditions: at 0.1 µM
# [9] = biological target: Serine/threonine-protein kinase Nek7 (Homo sapiens) (UniProt Q8TDX7); conditions: at 1 µM
# [10] = biological target: T4, Serine/threonine-protein kinase Nek9 (Homo sapiens) (UniProt Q8TD19); conditions: at 0.1 µM
# T4 sequence (whole entry): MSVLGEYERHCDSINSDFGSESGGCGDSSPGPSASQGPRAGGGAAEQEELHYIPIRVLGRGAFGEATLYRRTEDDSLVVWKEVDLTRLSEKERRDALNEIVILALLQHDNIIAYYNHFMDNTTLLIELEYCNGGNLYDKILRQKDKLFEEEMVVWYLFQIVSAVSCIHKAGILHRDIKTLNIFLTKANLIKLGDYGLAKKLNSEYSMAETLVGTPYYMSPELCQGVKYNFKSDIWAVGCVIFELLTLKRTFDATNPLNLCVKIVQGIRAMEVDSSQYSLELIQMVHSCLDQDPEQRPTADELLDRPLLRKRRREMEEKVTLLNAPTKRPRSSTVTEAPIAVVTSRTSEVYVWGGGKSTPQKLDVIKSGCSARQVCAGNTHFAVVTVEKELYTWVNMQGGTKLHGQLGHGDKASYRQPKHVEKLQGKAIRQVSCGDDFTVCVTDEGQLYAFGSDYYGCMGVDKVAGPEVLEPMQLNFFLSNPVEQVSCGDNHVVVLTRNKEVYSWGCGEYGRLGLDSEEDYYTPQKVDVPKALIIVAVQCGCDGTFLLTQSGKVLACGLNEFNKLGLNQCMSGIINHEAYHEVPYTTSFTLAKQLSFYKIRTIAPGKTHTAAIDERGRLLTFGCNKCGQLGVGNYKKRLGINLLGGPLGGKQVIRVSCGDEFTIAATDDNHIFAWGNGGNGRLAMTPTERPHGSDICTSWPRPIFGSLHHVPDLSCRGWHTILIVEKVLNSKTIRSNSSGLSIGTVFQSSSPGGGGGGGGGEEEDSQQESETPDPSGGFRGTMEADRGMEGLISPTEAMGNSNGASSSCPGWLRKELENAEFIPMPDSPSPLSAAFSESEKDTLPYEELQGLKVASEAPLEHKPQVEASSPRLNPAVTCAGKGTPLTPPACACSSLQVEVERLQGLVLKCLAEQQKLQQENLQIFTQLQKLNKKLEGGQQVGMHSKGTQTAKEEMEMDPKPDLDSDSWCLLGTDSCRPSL
# [11] = biological target: T4, Serine/threonine-protein kinase Nek9 (Homo sapiens); conditions: at 1 µM
# [12] = biological target: Serine/threonine-protein kinase PLK1 (Homo sapiens) (UniProt P53350); conditions: at 0.1 µM
# [13] = biological target: Serine/threonine-protein kinase PLK1 (Homo sapiens) (UniProt P53350); conditions: at 1 µM
# [14] = biological target: T5, Dual specificity protein kinase TTK (Homo sapiens) (UniProt P33981); conditions: at 0.1 µM
# T5 sequence (whole entry): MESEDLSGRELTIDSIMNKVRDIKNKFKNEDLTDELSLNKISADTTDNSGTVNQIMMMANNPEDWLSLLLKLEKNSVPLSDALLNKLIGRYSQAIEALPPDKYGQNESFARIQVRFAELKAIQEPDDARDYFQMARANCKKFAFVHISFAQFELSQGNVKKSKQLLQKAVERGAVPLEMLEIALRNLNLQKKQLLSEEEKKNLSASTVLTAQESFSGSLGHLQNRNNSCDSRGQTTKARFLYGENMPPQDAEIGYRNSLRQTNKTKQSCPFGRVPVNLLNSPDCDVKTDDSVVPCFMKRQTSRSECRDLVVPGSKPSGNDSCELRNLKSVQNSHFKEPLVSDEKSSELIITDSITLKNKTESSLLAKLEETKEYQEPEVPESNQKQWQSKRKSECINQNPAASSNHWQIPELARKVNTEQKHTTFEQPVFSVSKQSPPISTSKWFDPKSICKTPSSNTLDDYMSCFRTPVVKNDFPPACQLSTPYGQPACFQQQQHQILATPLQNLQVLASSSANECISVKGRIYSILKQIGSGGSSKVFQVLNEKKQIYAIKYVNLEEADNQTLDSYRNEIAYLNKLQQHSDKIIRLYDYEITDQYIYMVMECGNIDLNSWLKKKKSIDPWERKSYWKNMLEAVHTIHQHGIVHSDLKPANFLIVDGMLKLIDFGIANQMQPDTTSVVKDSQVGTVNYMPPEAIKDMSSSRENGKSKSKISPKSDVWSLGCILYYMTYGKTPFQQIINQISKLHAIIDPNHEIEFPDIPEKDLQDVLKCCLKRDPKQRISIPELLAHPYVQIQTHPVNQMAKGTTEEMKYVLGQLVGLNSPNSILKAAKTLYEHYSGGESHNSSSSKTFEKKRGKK
# [15] = system: T6, Receptor-type tyrosine-protein kinase FLT3 (Homo sapiens), P36888 [D835Y]; conditions: at 1 µM
# T6 sequence (whole entry): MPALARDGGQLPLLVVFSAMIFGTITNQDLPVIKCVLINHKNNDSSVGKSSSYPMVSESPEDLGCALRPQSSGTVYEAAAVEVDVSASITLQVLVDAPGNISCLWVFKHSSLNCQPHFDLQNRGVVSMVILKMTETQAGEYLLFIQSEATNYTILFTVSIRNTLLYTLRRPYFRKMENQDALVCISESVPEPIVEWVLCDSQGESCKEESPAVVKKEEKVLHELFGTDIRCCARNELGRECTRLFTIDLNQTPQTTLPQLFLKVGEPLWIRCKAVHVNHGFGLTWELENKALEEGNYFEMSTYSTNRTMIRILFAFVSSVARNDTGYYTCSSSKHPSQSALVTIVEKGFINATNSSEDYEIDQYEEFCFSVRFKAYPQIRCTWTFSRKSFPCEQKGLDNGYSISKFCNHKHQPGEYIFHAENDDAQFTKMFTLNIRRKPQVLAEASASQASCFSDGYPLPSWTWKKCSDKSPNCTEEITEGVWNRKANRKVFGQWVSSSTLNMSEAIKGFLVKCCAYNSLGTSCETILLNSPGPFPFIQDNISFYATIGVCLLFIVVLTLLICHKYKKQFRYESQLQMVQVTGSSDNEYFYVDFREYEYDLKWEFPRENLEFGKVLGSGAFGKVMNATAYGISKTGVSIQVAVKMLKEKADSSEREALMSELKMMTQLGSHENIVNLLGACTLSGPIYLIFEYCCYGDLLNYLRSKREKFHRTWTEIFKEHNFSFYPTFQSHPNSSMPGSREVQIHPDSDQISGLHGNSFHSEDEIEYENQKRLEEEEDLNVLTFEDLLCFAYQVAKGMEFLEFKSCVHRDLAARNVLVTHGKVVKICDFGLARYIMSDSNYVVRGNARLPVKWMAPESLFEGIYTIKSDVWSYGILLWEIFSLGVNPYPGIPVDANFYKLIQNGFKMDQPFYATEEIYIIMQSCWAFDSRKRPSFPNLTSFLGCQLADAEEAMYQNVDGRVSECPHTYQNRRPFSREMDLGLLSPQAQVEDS
# [16] = biological target: Vascular endothelial growth factor receptor 3 (Homo sapiens) (UniProt P35916); conditions: at 0.1 µM
# [17] = biological target: Vascular endothelial growth factor receptor 3 (Homo sapiens) (UniProt P35916); conditions: at 1 µM
# [18] = biological target: Macrophage colony-stimulating factor 1 receptor (Homo sapiens) (UniProt P07333); conditions: at 0.1 µM
# [19] = biological target: Macrophage colony-stimulating factor 1 receptor (Homo sapiens) (UniProt P07333); conditions: at 1 µM
# [20] = biological target: Tyrosine-protein kinase Fyn (Homo sapiens) (UniProt P06241); conditions: at 0.1 µM
# Tyrosine-protein kinase Fyn (Homo sapiens), sequence (P06241 2-537 limits assumed): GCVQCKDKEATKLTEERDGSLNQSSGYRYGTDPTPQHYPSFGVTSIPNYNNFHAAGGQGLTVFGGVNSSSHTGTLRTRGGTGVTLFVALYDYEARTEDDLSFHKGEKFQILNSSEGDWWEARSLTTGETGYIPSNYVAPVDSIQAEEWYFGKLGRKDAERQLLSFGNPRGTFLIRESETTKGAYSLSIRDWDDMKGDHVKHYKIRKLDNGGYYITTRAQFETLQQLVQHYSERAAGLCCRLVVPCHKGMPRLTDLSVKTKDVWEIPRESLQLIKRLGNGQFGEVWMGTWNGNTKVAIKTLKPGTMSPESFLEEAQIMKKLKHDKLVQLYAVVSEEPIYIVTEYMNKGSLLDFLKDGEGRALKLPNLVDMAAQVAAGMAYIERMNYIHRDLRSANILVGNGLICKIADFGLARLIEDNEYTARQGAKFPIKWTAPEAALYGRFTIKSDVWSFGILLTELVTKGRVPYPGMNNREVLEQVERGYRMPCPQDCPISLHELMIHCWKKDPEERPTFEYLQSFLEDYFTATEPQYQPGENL
# Serine/threonine-protein kinase Nek7 (Homo sapiens), sequence (Q8TDX7 whole entry, looked up): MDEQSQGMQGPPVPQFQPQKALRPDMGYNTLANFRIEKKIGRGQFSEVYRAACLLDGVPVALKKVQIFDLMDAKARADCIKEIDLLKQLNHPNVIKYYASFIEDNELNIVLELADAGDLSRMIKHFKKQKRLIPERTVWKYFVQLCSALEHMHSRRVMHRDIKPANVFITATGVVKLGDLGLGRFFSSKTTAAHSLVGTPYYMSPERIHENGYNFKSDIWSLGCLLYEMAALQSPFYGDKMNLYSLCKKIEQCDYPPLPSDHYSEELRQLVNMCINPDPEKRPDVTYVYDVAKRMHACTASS
# Serine/threonine-protein kinase PLK1 (Homo sapiens), sequence (P53350 whole entry): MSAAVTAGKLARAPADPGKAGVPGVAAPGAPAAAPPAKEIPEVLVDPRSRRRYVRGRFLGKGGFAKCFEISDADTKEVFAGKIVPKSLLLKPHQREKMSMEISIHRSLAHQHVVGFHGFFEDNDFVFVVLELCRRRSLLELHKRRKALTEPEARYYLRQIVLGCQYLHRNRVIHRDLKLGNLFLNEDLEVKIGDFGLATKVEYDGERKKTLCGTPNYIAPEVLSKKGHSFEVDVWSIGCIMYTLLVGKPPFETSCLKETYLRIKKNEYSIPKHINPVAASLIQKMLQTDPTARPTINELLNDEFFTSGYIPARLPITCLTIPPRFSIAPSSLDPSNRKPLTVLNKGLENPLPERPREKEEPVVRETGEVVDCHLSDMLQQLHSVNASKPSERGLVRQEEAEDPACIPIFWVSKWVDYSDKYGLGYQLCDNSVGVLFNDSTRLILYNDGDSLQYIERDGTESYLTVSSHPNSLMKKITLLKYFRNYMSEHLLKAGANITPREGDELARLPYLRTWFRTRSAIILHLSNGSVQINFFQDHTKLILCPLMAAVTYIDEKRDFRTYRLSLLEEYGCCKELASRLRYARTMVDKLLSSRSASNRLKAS
# Macrophage colony-stimulating factor 1 receptor (Homo sapiens), sequence (P07333 whole entry): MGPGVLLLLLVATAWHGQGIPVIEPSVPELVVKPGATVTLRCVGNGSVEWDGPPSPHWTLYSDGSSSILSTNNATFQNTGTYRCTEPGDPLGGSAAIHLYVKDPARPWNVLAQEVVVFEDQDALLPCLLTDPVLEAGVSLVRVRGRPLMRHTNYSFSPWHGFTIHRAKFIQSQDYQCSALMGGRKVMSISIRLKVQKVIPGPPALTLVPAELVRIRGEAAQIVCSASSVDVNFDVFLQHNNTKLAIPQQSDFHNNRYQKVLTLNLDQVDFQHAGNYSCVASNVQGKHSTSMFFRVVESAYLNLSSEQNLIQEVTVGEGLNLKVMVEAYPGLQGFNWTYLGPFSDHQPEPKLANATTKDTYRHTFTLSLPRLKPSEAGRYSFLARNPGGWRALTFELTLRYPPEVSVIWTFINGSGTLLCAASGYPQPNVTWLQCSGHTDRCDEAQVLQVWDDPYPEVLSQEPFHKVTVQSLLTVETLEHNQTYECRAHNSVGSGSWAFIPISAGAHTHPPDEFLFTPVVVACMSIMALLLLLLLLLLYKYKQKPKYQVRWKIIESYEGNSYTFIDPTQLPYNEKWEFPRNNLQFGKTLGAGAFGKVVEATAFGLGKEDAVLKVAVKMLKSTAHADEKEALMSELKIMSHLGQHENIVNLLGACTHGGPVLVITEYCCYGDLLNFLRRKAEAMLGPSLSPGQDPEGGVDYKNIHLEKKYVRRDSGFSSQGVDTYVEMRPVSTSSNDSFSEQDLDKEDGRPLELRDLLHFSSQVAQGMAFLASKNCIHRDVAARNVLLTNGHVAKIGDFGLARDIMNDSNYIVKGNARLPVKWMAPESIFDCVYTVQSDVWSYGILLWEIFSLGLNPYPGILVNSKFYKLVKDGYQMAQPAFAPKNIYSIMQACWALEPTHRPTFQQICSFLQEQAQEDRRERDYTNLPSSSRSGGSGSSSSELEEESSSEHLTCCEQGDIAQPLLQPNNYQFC
# Vascular endothelial growth factor receptor 3 (Homo sapiens), sequence (P35916 whole entry): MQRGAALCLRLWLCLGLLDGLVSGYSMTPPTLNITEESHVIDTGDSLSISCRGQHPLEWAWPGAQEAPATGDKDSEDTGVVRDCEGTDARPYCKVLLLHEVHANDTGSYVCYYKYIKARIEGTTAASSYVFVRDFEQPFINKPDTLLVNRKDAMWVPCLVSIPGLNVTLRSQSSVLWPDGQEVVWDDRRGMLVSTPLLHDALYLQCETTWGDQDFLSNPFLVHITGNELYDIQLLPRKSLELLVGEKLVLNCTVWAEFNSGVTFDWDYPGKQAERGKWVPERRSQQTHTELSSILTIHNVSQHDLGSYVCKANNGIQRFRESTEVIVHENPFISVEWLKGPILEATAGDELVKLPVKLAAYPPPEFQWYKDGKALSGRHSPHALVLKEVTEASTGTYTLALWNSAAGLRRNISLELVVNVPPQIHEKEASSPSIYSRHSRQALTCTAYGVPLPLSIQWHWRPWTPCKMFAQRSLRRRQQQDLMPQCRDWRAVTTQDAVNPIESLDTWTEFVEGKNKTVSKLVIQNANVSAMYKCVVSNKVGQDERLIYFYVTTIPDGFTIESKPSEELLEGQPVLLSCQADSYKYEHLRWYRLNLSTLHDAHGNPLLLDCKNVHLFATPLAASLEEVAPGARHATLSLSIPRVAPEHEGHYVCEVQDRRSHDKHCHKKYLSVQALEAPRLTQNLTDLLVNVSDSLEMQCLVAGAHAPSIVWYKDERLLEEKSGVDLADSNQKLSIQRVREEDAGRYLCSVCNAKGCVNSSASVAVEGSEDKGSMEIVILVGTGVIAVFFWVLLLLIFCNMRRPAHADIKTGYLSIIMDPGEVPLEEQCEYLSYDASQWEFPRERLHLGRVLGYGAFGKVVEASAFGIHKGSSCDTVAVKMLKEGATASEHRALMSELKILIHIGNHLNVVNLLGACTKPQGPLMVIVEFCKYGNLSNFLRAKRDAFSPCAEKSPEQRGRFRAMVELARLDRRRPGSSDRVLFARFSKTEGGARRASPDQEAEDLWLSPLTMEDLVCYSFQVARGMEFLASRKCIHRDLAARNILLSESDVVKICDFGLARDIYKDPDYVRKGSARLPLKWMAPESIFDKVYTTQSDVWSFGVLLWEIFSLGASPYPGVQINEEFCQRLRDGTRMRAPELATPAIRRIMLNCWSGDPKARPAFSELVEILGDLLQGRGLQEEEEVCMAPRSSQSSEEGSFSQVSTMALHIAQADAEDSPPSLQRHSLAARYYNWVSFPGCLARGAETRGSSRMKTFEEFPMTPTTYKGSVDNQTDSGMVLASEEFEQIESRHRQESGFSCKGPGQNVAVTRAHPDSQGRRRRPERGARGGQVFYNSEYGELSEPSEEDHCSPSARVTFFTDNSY
# Serine/threonine-protein kinase Nek6 (Homo sapiens), sequence (Q9HC98 whole entry): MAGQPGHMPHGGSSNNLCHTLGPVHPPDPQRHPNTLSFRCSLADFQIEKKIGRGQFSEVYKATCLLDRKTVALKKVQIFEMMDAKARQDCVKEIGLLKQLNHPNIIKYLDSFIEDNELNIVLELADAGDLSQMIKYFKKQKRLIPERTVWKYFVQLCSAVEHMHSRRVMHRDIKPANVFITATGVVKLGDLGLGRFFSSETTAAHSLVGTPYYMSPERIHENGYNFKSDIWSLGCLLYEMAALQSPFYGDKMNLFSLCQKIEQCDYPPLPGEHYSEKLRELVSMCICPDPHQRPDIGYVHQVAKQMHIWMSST
smiles,measurement,setting,value
O=C(Nc1ccc(Oc2ccc3[nH]c(NC(=O)c4ccccc4)nc3c2)cc1)Nc1cc(C(F)(F)F)ccc1F,inhibition,[1],3.04%
same,inhibition,[2],1.92%
same,inhibition,[3],2.89%
same,inhibition,[4],4.15%
same,inhibition,[5],3.11%
same,inhibition,[6],3.73%
same,inhibition,[7],1.7%
same,inhibition,[8],4.29%
same,inhibition,[9],4.36%
same,inhibition,[10],9.72%
same,inhibition,[11],10.3%
same,inhibition,[12],2.66%
same,inhibition,[13],1.84%
same,inhibition,[14],5.51%
same,inhibition,[15],14%
same,inhibition,[16],14.1%
same,inhibition,[17],36.2%
same,inhibition,[18],4.75%
same,inhibition,[19],48.1%
same,inhibition,[20],3.06%
